From PubChem BioAssay (EPA / NIEHS) come the findings set out here.

Assay [1] is described as follows: CCTE_Shafer_MEA_dev_bursting_electrodes_number: CCTE's Neural Network Formation Assay for Number of Bursting Electrodes, Shafer Lab (AID 2284043; active means hit-call score of the fitted dose curve at least 0.9, where 1 is the maximum;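 on AC50: potency is for loss of bursting electrodes relative to DMSO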). In a few lines: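 Counted: electrodes with burst rate ≥1 per 2 min in each well. Cells: primary rat cortex, 1.5 x 10^5/well, on 16-electrode MEA wells. Exposure: DIV 0–12, compound renewed DIV 5 and 9. Recording days 5, 7, 9, 12; AUC vs DMSO baseline.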

A short description of assay [2]: CCTE_Shafer_MEA_dev_per_burst_interspike_interval: CCTE's Neural Network Formation Assay for Burst Interspike Interval, Shafer Lab (AID 2284044).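 Further: mean spike spacing inside bursts as AUC over recordings on days 5 7 9 12.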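 On AC50: potency for a decrease of within-burst interspike interval below DMSO level.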 In a few lines: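 Spontaneous activity of maturing rat cortical networks is recorded on DIV 5, 7, 9 and 12 under chronic compound exposure beginning at plating. Endpoint: burst interspike interval well-mean, collapsed into trapezoidal AUC and fitted in the negative direction relative to DMSO.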

Assay [3] can be described thus: CCTE_Shafer_MEA_dev_burst_duration_mean: CCTE's Neural Network Formation Assay for Mean Burst Duration, Shafer Lab (AID 2284045).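 On AC50: curve fitted for loss meaning shorter burst duration than DMSO.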 The procedure, abridged:
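Network-formation assay in primary rat cortical neurons; treatment spans twelve days of development. Mean burst duration per well is integrated by trapezoidal AUC and fitted in the loss-of-signal direction against DMSO baseline.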

Assay [4] is described as follows: CCTE_Shafer_MEA_dev_interburst_interval_mean: CCTE's Neural Network Formation Assay for Mean Interburst Interval, Shafer Lab (AID 2284046).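 Further: well-mean interburst interval of bursting electrodes as AUC over four recording days; curve fitted for decrease in interburst interval relative to DMSO.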 The procedure, abridged:
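Recordings on days 5, 7, 9 and 12 give well-mean interburst interval across actively bursting electrodes, summarized as area under the curve. Cultures: rat cortical neurons, continuous exposure from day 0, compound renewed at feeds; decrease analyzed versus DMSO.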

Assay [5] can be described thus: CCTE_Shafer_MEA_dev_inter_network_spike_interval_mean: CCTE's Neural Network Formation Assay for Mean Inter-network Spike Interval, Shafer Lab (AID 2284047).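 On AC50: potency for a decrease in mean inter-network spike interval below DMSO.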 The procedure, abridged:
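Primary rat cortical neurons on 16-electrode MEA wells, exposed from plating day 0 through DIV 12, compound renewed at DIV 5 and 9 media changes. Mean interval between network-spike peaks recorded DIV 5, 7, 9, 12; collapsed as trapezoidal AUC, fitted downward versus DMSO.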

Assay [6] is described as follows: CCTE_Shafer_MEA_dev_network_spike_number: CCTE's Neural Network Formation Assay for Number of Network Spikes, Shafer Lab (AID 2284048).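 Further: synchronized bursts across electrodes counted on days 5 7 9 12 and integrated as AUC.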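 On AC50: fit as a loss of signal meaning fewer network spikes than DMSO.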 The procedure, abridged:
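Extracellular recordings from 16-electrode wells track network formation in rat cortical cultures under continuous treatment from plating. The endpoint is network spike number, expressed as AUC across DIV 5–12 relative to DMSO vehicle.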

Assay [7] in a line: CCTE_Shafer_MEA_dev_network_spike_peak: CCTE's Neural Network Formation Assay for Mean Number of Electrodes in Network Spike, Shafer Lab (AID 2284049).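 On AC50: fitted for loss of signal meaning fewer electrodes in network spikes than DMSO.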 In a few lines:
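Continuous 12-day exposure of rat cortical cultures, starting at plating, on MEA plates. Endpoint: electrodes participating in network-spike peaks, AUC across DIV 5–12, DMSO as negative control.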

Assay [8] can be described thus: CCTE_Shafer_MEA_dev_spike_duration_mean: CCTE's Neural Network Formation Assay for Mean Spike Duration, Shafer Lab (AID 2284051).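 Further: mean network spike duration pooled as area under curve over DIV 5 to 12 recordings.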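 On AC50: potency for a decrease in mean network spike duration versus DMSO.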 In a few lines: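 Primary rat cortical neurons on 16-electrode MEA wells (PEI-coated, laminin in plating drop), exposed from plating through DIV 12 with compound renewed at DIV 5 and 9. Mean network-spike duration recorded DIV 5, 7, 9, 12; trapezoidal AUC across days, DMSO baseline.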

The nature of assay [9]: CCTE_Shafer_MEA_dev_network_spike_duration_std: CCTE's Neural Network Formation Assay for Standard Deviation of Network Spike Duration, Shafer Lab (AID 2284052).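 Further: area under curve of spike duration SD across recording days 5 to 12; hits are decreases in network spike duration SD versus DMSO vehicle.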 In a few lines:
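Primary rat cortical neurons on PEI-coated 16-electrode MEA wells, exposed from plating day 0 through day 12 with compound renewed at DIV 5 and 9. Network spike duration SD recorded on days 5, 7, 9, 12, collapsed as trapezoidal AUC; loss-of-signal fit versus DMSO.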

The next assay deals with DIO2 (gene 1734). Nature of the assay: CCTE_GLTED_hDIO2: CCTE's human Deiodinase 2 (DIO2) Inhibition Assay, Great Lakes Toxicology and Ecology Division (GLTED) Lab (AID 2284050; active means hit-call score of the fitted dose curve at least 0.9, where 1 is the maximum). The procedure, abridged:
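Inhibition is judged by reduced iodide release: uninhibited human DIO2 frees iodide from substrate over 3 h, measured afterward by Sandell-Kolthoff colorimetry. Iodinated chemicals or nitrite, iron and thiocyanate may interfere.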

Values joined by “and” are separate entries in the source; they are usually repeats but may differ in a detail not shown here. Equal values may be shown once. Results filed as inconclusive are left out. Some structures have more than one record in an assay (separate samples or runs), and their calls can disagree. Active and inactive are the calls of the source. How the source made its calls, unless noted: active means hit-call score of the fitted dose curve at least 0.9, where 1 is the maximum; inactive means score below 0.9.

Take `O=S(=O)(c1ccc(O)cc1)c1ccc(O)cc1`: the compound was called inactive in assay [1], in assay [2], in assay [3], in assay [4], in assay [5] and in [6]. For the same compound, the compound was called inactive in assay [7], in assay [8] and in [9].
In the case of `CCOP(=S)(OCC)SCSCC`, the AC50 in [1] is 76.1 µM (active) and 23.1 µM (active); in [4] it was 50 µM (active); in assay [7], 74.9 µM (active) and 26.4 µM (active); in [8] it was 72.3 µM (active). Moreover, the outcome in [2], in assay [3], in [4], in assay [5], in assay [6] and in assay [8] was inactive. For the same compound, the call in assay [9] was inactive.
On to `CCOc1ccc(C(C)(C)COCc2cccc(Oc3ccccc3)c2)cc1`, for which the AC50 is 8.06 µM (active) in assay [1]; 14 µM (active) in [2]; 18 µM (active) in assay [4]; 6.54 µM (active) in assay [7]; 4.41 µM (active) in assay [8]. For the same compound, the compound was classed as inactive in assay [3], in [5], in assay [6] and in [9].
Turning to `CC(O)C(F)(F)C(F)(F)F` (stereo not drawn), the result in assay [1], in assay [2], in assay [3], in [4], in [5] and in [6] was inactive. Moreover, the call in assay [7], in assay [8] and in assay [9] was inactive.
Turning to `CCNc1nc(Cl)nc(NC(C)(C)C)n1`, in the assay with DIO2 (gene 1734), the call was inactive.
Consider `OCC(F)(F)OC(F)(F)C(F)(F)OC(F)(F)CO`, for which the outcome in assay [1], in assay [2], in assay [3], in [4], in assay [5] and in [6] was inactive. The compound was classed as inactive in assay [7], in [8] and in assay [9].
As for `CCC1(c2ccccc2)C(=O)N=C(O)NC1=O` (stereo not drawn), the outcome in assay [2], in assay [3], in assay [4], in [5], in assay [6] and in [7] was inactive. Moreover, the compound was called inactive in assay [8] and in assay [9].
With `O=C(O)C(F)(F)C(F)(F)C(=O)O`, the result in [1], in assay [2], in assay [3], in assay [4], in assay [5] and in [6] was inactive. Also, the call in [7], in assay [8] and in [9] was inactive.
Take `CCCCC(CC)COP(=O)(Oc1ccccc1)Oc1ccccc1` (stereo not drawn): the result in assay [1], in [2], in [3], in assay [4], in assay [5] and in [6] was inactive. Further, the compound was classed as inactive in [8] and in [9]. Besides, the AC50 in [7] was 1.67 µM (active).
With `OCC(F)(F)OC(F)(F)C(F)(F)OC(F)(F)C(F)(F)OC(F)(F)CO`, the compound was called inactive in assay [1], in assay [2], in [3], in [4], in [5] and in [6]. In addition, the result in assay [7], in assay [8] and in [9] was inactive.
Take `COC(=O)C(F)(F)C(F)(F)OC(F)(C(F)(F)F)C(F)(F)OC(F)=C(F)F` (stereo not drawn): the AC50 with DIO2 (gene 1734) was 18.2 µM (active).
As for `ClC1=C(Cl)C2(Cl)C3C(Cl)C(Cl)CC3C1(Cl)C2(Cl)Cl` (stereo not drawn), the AC50 in [1] is 7.54 µM (active); in assay [2], 3.93 µM (active); in assay [4] it was 7.68 µM (active); in assay [6], 1.98 µM (active); in [7] it was 6.76 µM (active); in assay [8], 7.67 µM (active). Further, the compound was called inactive in assay [3], in [5] and in [9].
Regarding `CC(C)(C)c1ccccc1OP(=O)(Oc1ccccc1)Oc1ccccc1`, the half-maximal activity concentration (AC50) in [1] was 16.4 µM (active) and 26.8 µM (active); in assay [7], 22.9 µM (active); in assay [8], 25.7 µM (active). The compound was called inactive in [2], in assay [3], in [4], in [5], in assay [6] and in assay [7]. The result in assay [8] and in [9] was inactive.
For the compound `O=C(O)C1C(C(=O)O)C2(Cl)C(Cl)=C(Cl)C1(Cl)C2(Cl)Cl` (stereo not drawn), the compound was classed as inactive in assay [2], in assay [3], in assay [4], in [5], in assay [6] and in [7]. In addition, the result in assay [8] and in assay [9] was inactive.
In the case of `O=P1(N(CCCl)CCCl)NCCCO1` (stereo not drawn), the outcome in [1], in assay [2], in [3], in assay [4], in assay [5] and in [6] was inactive. Also, the compound was called inactive in assay [7], in assay [8] and in [9].
As for `c1ccc(OP(Oc2ccccc2)Oc2ccccc2)cc1`, the result in assay [1], in assay [2], in [3], in assay [4], in assay [5] and in assay [6] was inactive. In addition, the compound was classed as inactive in [7], in assay [8] and in assay [9].
As to `OCC(F)(F)OC(F)(F)C(F)(F)OC(F)(F)C(F)(F)OC(F)(F)F`, the compound was called inactive in assay [1], in assay [2], in [3], in assay [4], in assay [5] and in assay [6]. Moreover, the result in [8] and in assay [9] was inactive. Moreover, the half-maximal activity concentration (AC50) in assay [7] was 0.818 µM (active).
For `O=C(O)C=CC(F)(C(F)(F)F)C(F)(F)F`, the compound was called inactive in [2], in assay [3], in assay [4], in assay [5], in [6] and in assay [7]. Further, the outcome in assay [8] and in assay [9] was inactive.
Take `O=P(Oc1ccccc1)(Oc1ccccc1)Oc1ccccc1`: the result in assay [1], in [2], in assay [3], in [4], in assay [5] and in [6] was inactive. For the same compound, the compound was called inactive in assay [8] and in [9]. Moreover, in [7], the AC50 was 2.97 µM (active).
In the case of `C=CC(=O)OCC(F)(F)C(F)F`, the AC50 was 4.87 µM (active) in assay [1]; 2.98 µM (active) in assay [2]; 8.76 µM (active) in assay [3]; 8.7 µM (active) in assay [4]; 9.04 µM (active) in [7]; 47.3 µM (active) with DIO2 (gene 1734). Moreover, the AC50 in [8] was 15 µM (active). In addition, the compound was called inactive in assay [5], in assay [6] and in assay [9].
For the compound `c1cc2c3c(cccc3c1)CC2`, the result in [1], in assay [2], in [3], in assay [4], in assay [5] and in [6] was inactive. The call in assay [7], in assay [8] and in assay [9] was inactive.
Regarding `O=C(O)C(F)(F)OC(F)(F)C(F)(F)OC(F)(F)C(=O)O`, the result in assay [1], in assay [2], in [3], in [4], in assay [5] and in [6] was inactive. In addition, the outcome in assay [7], in [8] and in assay [9] was inactive.
In the case of `O=C(O)C(F)(OC(F)(F)C(F)(F)C(F)(F)F)C(F)(F)F` (stereo not drawn), the outcome in assay [1], in assay [2], in [3], in [4], in assay [5] and in assay [6] was inactive. Further, the compound was classed as inactive in assay [7], in assay [8] and in assay [9]. Also, the AC50 in assay [6] was 0.402 µM (active).
Regarding `CO/N=C(/C(=O)OC)c1ccccc1COc1ccccc1C`, the AC50 in assay [1] was 0.857 µM (active); in [2], 2.25 µM (active); in assay [3] it was 0.863 µM (active); in assay [4] it was 0.939 µM (active); in assay [5], 0.712 µM (active); in [6], 0.474 µM (active). The AC50 in [7] is 0.567 µM (active); in [8], 0.688 µM (active); in [9], 0.312 µM (active).
For `O=C(O)C(F)(F)OC(F)(F)C(F)(F)OC(F)(F)F`, the call in [2], in assay [3], in assay [4], in assay [5], in assay [6] and in [7] was inactive. The outcome in assay [8] and in assay [9] was inactive.
`CCCCCCCc1ccc(O)cc1`: the concentration at half-maximal activity (AC50) in the assay with DIO2 (gene 1734) is 136 µM (active).
In the case of `O=c1ssc(Cl)c1Cl`, the AC50 in the assay with DIO2 (gene 1734) was 13.8 µM (active).
In the case of `CCCCC(CC)COC(=O)c1c(Br)c(Br)c(Br)c(Br)c1C(=O)OCC(CC)CCCC` (stereo not drawn), the outcome in assay [1], in assay [2], in assay [3], in assay [4], in [5] and in assay [6] was inactive. Also, the outcome in [8] and in assay [9] was inactive. In addition, the AC50 in assay [7] is 0.33 µM (active).
As for `CC1(C)CN=C(NN=C(/C=C/c2ccc(C(F)(F)F)cc2)/C=C/c2ccc(C(F)(F)F)cc2)NC1`, the AC50 with DIO2 (gene 1734) was 18.8 µM (active).

One may read the AC50 as the concentration giving half of the maximal activity seen.
